PubChem BioAssay AID1159580 (chemical genetic matrix, 2015)
Screen size: about 5,500 compounds; about 2,000 (36%) were called active. Inconclusive results (about 18%) are left out. Rule as the data show it: active = normalized growth mostly below about 0.91 (no sharp cut-off); inconclusive = no clear call, values can overlap the other calls; inactive = mostly above about 0.92. The list shows a part of the results.

Experiment: chemical genetic growth profiling, strain panel (AID 1159580);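 also: tested at 20 µM; growth read once vehicle control cultures reached saturation at 30 °C; 1 = growth at the plate median or of vehicle wells; lower values mean less growth of the strain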
Details: growth OD

Measured: normalized growth

CC1(C)C=Cc2cc3ccc(=O)oc3cc2O1
active: S. cerevisiae deletion strains, locus YJR066W, strain TOR1, active compounds read low 0.793 | S. cerevisiae deletion strains, locus YKR091W, strain srl3, active compounds read low 0.924 | S. cerevisiae deletion strains, locus YLL001W, strain dnm1, active compounds read low 0.876 | S. cerevisiae deletion strains, locus YLR113W, strain HOG1, active compounds read low 0.729 | S. cerevisiae deletion strains, locus YLR258W, strain gsy2, active compounds read low 0.895 | S. cerevisiae deletion strains, locus YLR262C, strain YPT6 (second series), active compounds read low 0.815 | S. cerevisiae deletion strains, locus YLR342W, strain FKS1, active compounds read low 0.909 | S. cerevisiae deletion strains, locus YLR370C, strain arc18, active compounds read low 0.873 | S. cerevisiae deletion strains, locus YLR371W, strain rom2, active compounds read low 0.906 | S. cerevisiae deletion strains, locus YML120C, strain ndi1, active compounds read low 0.85 | S. cerevisiae deletion strains, locus YMR129W, active compounds read low 0.923 | S. cerevisiae deletion strains, locus YNL071W, strain lat1, active compounds read low 0.863 | S. cerevisiae deletion strains, locus YNL209W, strain ssb2, active compounds read low 0.923 | S. cerevisiae deletion strains, locus YOR083W, strain WHI5, active compounds read low 0.844 | S. cerevisiae deletion strains, locus YOR106W, strain vam3, active compounds read low 0.821 | S. cerevisiae deletion strains, locus YOR231W, strain MKK1, active compounds read low 0.857 | S. cerevisiae deletion strains, locus YOR270C, strain vph1, active compounds read low 0.731 | S. cerevisiae deletion strains, locus YOR290C, strain snf2, active compounds read low 0.783 | S. cerevisiae deletion strains, locus YPL051W, strain arl3, active compounds read low 0.906 | S. cerevisiae deletion strains, locus YPL078C, strain atp4, active compounds read low 0.82 | S. cerevisiae deletion strains, locus YPL106C, strain sse1, active compounds read low 0.843 | S. cerevisiae deletion strains, locus YPL256C, strain CLN2, active compounds read low 0.776
inactive: S. cerevisiae deletion strains, locus YJR075W, strain HOC1, active compounds read low 0.941 | S. cerevisiae deletion strains, locus YKL009W, strain mrt4, active compounds read low 0.921 | S. cerevisiae deletion strains, locus YKL068W, active compounds read low 0.966 | S. cerevisiae deletion strains, locus YKL085W, strain MDH1 (second series), active compounds read low 0.973 | S. cerevisiae deletion strains, locus YKL085W, strain MDH1, active compounds read low 0.973 | S. cerevisiae deletion strains, locus YKL160W, strain elf1, active compounds read low 0.909 | S. cerevisiae deletion strains, locus YKR001C, strain vps1, active compounds read low 0.907 | S. cerevisiae deletion strains, locus YKR026C, strain gcn3, active compounds read low 0.942 | S. cerevisiae deletion strains, locus YLL026W, active compounds read low 0.934 | S. cerevisiae deletion strains, locus YLL041C, strain sdh2, active compounds read low 0.937 | S. cerevisiae deletion strains, locus YLR027C, strain aat2, active compounds read low 0.942 | S. cerevisiae deletion strains, locus YLR039C, strain RIC1, active compounds read low 0.91 | S. cerevisiae deletion strains, locus YLR058C, strain SHM2, active compounds read low 0.965 | S. cerevisiae deletion strains, locus YLR102C, strain apc9, active compounds read low 0.969 | S. cerevisiae deletion strains, locus YLR221C, strain rsa3, active compounds read low 0.93 | S. cerevisiae deletion strains, locus YLR268W, strain sec22, active compounds read low 0.985 | S. cerevisiae deletion strains, locus YLR320W, strain mms22, active compounds read low 0.891 | S. cerevisiae deletion strains, locus YLR330W, strain CHS5, active compounds read low 0.984 | S. cerevisiae deletion strains, locus YLR342W, strain FKS1 (second series), active compounds read low 0.87 | S. cerevisiae deletion strains, locus YLR357W, strain rsc2, active compounds read low 0.979 | S. cerevisiae deletion strains, locus YLR384C, strain iki3, active compounds read low 0.948 | S. cerevisiae deletion strains, locus YLR418C, strain cdc73, active compounds read low 0.851 | S. cerevisiae deletion strains, locus YML016C, strain PPZ1, active compounds read low 0.986 | S. cerevisiae deletion strains, locus YML032C, strain rad52, active compounds read low 0.923 | S. cerevisiae deletion strains, locus YML124C, strain tub3, active compounds read low 0.96 | S. cerevisiae deletion strains, locus YMR058W, strain fet3, active compounds read low 0.925 | S. cerevisiae deletion strains, locus YMR078C, strain ctf18, active compounds read low 0.95 | S. cerevisiae deletion strains, locus YMR125W, strain sto1, active compounds read low 0.999 | S. cerevisiae deletion strains, locus YMR205C, strain PFK2, active compounds read low 0.923 | S. cerevisiae deletion strains, locus YMR223W, strain ubp8, active compounds read low 0.908 | S. cerevisiae deletion strains, locus YMR231W, strain pep5, active compounds read low 0.976 | S. cerevisiae deletion strains, locus YMR263W, strain SAP30, active compounds read low 0.977 | S. cerevisiae deletion strains, locus YMR307W, strain GAS1, active compounds read low 1.06 | S. cerevisiae deletion strains, locus YNL067W, strain RPL9B, active compounds read low 0.957 | S. cerevisiae deletion strains, locus YNL128W, strain TEP1, active compounds read low 1 | S. cerevisiae deletion strains, locus YNL183C, strain NPR1, active compounds read low 0.843 | S. cerevisiae deletion strains, locus YNL233W, strain BNI4, active compounds read low 0.941 | S. cerevisiae deletion strains, locus YNL248C, strain rpa49, active compounds read low 0.916 | S. cerevisiae deletion strains, locus YNL250W, strain rad50, active compounds read low 0.965 | S. cerevisiae deletion strains, locus YNL271C, strain bni1, active compounds read low 0.958 | S. cerevisiae deletion strains, locus YNL298W, strain CLA4, active compounds read low 0.97 | S. cerevisiae deletion strains, locus YNL307C, strain MCK1, active compounds read low 0.943 | S. cerevisiae deletion strains, locus YNL322C, strain KRE1 (second series), active compounds read low 0.917 | S. cerevisiae deletion strains, locus YNR049C, strain mso1, active compounds read low 0.925 | S. cerevisiae deletion strains, locus YNR052C, strain pop2, active compounds read low 0.971 | S. cerevisiae deletion strains, locus YOL006C, strain TOP1, active compounds read low 0.75 | S. cerevisiae deletion strains, locus YOL012C, strain htz1 0.855 | S. cerevisiae deletion strains, locus YOL147C, strain pex11, active compounds read low 0.964 | S. cerevisiae deletion strains, locus YOR001W, strain rrp6, active compounds read low 0.895 | S. cerevisiae deletion strains, locus YOR061W, strain CKA2, active compounds read low 1 | S. cerevisiae deletion strains, locus YOR069W, strain VPS5, active compounds read low 0.99 | S. cerevisiae deletion strains, locus YOR070C, strain gyp1, active compounds read low 0.981 | S. cerevisiae deletion strains, locus YOR080W, strain dia2, active compounds read low 0.964 | S. cerevisiae deletion strains, locus YOR136W, strain idh2, active compounds read low 0.968 | S. cerevisiae deletion strains, locus YOR144C, strain elg1, active compounds read low 0.972 | S. cerevisiae deletion strains, locus YOR184W, strain ser1, active compounds read low 0.892 | S. cerevisiae deletion strains, locus YOR265W, strain rbl2, active compounds read low 0.935 | S. cerevisiae deletion strains, locus YOR316C, strain cot1, active compounds read low 0.978 | S. cerevisiae deletion strains, locus YPL055C, strain LGE1, active compounds read low 0.951 | S. cerevisiae deletion strains, locus YPL240C, strain hsp82, active compounds read low 0.936 | S. cerevisiae deletion strains, locus YPR119W, strain clb2, active compounds read low 0.953 | S. cerevisiae deletion strains, locus YPR141C, strain kar3, active compounds read low 0.957 | S. cerevisiae deletion strains, locus YPR163C, strain tif3, active compounds read low 0.983 | S. cerevisiae deletion strains, locus YPR167C, strain met16, active compounds read low 0.948 | S. cerevisiae deletion strains, strain wtn01, active compounds read low 0.927 | S. cerevisiae strains, strain wild type, active compounds read low 0.974
